# Values without a mark were called inactive. The source made the active and inactive calls.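 The calls were made as follows: active = compounds that lower survival of HCT116 colon cancer cells in the luminescence readout, no numeric limit stated; inactive = the rest.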
# Experiment: HCT116 colon cancer cell growth inhibition, primary screen, CellTiter-Glo luminescence, NPC library (AID 1117342)
# Conditions: at 20 µM (top of the series)
row,SMILES,inhibition of viability
1,C[C@@](Cc1ccc(O)c(O)c1)(NN)C(=O)O,27.4%
2,O=C(O)c1ccccc1OP(=O)(O)O,1.07%
3,Nc1ccc(N=Nc2ccccc2)c(N)n1,29%
4,C=CCc1ccc(O)c(OC)c1,3.77%
5,COc1ccc(-c2cc(C(F)F)nn2-c2ccc(S(N)(=O)=O)cc2)cc1F,22.3%
6,Cc1c(NC(=O)c2cccnc2)c(=O)n(-c2ccccc2)n1C,-4.77%
7,COc1ccc2cc1Oc1ccc(cc1)C[C@H]1c3c(cc4c(c3Oc3cc5c(cc3OC)CCN(C)[C@@H]5C2)OCO4)CCN1C,102% (active)
8,CN1CCCN=C1COC(=O)C(O)(c1ccccc1)C1CCCCC1 (stereo unspecified),19.6%
9,O=C(OCC(O)CO)c1ccccc1Nc1ccnc2cc(Cl)ccc12 (stereo unspecified),38.5%
10,Cc1cc(=O)[nH]c(=S)[nH]1,-2.3%
11,COc1cccc(OC)c1C(=O)N[C@@H]1C(=O)N2[C@@H]1SC(C)(C)[C@@H]2C(=O)O,-7%
12,O=C1c2cccc(O)c2C(=O)c2c(O)cccc21,21.9%
13,CC(=O)N(O)CCCCCNC(=O)CCC(=O)N(O)CCCCCNC(=O)CCC(=O)N(O)CCCCCN,75.7% (active)
14,CC1(C)O[C@@H]2C[C@H]3[C@@H]4C[C@H](F)C5=CC(=O)CC[C@]5(C)[C@H]4[C@@H](O)C[C@]3(C)[C@]2(C(=O)CO)O1,0.1%
15,COc1cc(NS(=O)(=O)c2ccc(N)cc2)ncn1,3.43%
16,Cc1onc(-c2ccccc2)c1C(=O)N[C@@H]1C(=O)N2[C@@H]1SC(C)(C)[C@@H]2C(=O)O,5.3%
